# Data taken from the supplement of paper PMC8728848.
# Only a selection was taken, and the strongest signals are over-represented in it overall.
# B1: Mincle (Bos taurus) (protein)
# chain: MNSSTSPASQTERRCFSFQLFSWAIAGTSILLLSACFITRCVVTYSIFQLCDEKKFQPPGDSMELSCYNDGSGSVKNCCPLKWFHFQSSCYLFSPDTMSWRASLKNCSSMGAHLVVINTQEEQEFLYYTKPRKKEFYIGLTDQVTEGQWQWVDGTPFTKSLSFWDAGEPNNLVIVEDCATIRDSSNPRQNWNDVPCFFNMFRVCEMPERKI
# What was measured:
# Assay in all cases: glycan array binding signal (z-score within array); higher = stronger binding
# Settings in all cases: glycan notation: IUPAC condensed, linker removed
# [1] = molecular target: Fuc(a1-2)Gal
# Summary of the method: (§1)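 Glycan array data were curated from 3228 arrays in the Consortium for Functional Glycomics database and kept only where the protein sequence was available. Glycan names were converted to IUPAC-condensed notation, and columns mapping to the same glycan were averaged. The binding signal is a within-array Z-score, averaged across arrays of the same protein sequence at different concentrations or buffers and across linkers. Negative Z-scores can be read as non-binding.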
# [2] = molecular target: Fuc(a1-2)Gal(b1-4)GlcNAc(b1-2)Man(a1-3)[Fuc(a1-2)Gal(b1-4)GlcNAc(b1-2)Man(a1-6)]Man(b1-4)GlcNAc(b1-4)GlcNAc
# Summary of the method: as §1
# [3] = molecular target: Fuc(a1-2)Gal(b1-4)GlcNAc(b1-6)GalNAc
# Summary of the method: as §1
# [4] = molecular target: Fuc(a1-2)Gal(b1-4)[Fuc(a1-3)]GlcNAc(b1-3)[Neu5Ac(a2-6)Gal(b1-4)GlcNAc(b1-6)]Gal(b1-4)Glc
# Summary of the method: as §1
# [5] = molecular target: Fuc(a1-2)[Gal(a1-3)]Gal
# Summary of the method: as §1
# [6] = molecular target: Fuc(a1-2)[Gal(a1-3)]Gal(b1-4)GlcNAc(b1-2)Man(a1-3)[Fuc(a1-2)[Gal(a1-3)]Gal(b1-4)GlcNAc(b1-2)Man(a1-6)]Man(b1-4)GlcNAc(b1-4)[Fuc(a1-6)]GlcNAc
# Summary of the method: as §1
# [7] = molecular target: Fuc(a1-2)[GalNAc(a1-3)]Gal(b1-3)GalNAc(b1-3)Gal(a1-4)Gal(b1-4)Glc
# Summary of the method: as §1
# [8] = molecular target: Fuc(a1-2)[GalNAc(a1-3)]Gal(b1-3)GlcNAc(b1-2)Man(a1-3)[Fuc(a1-2)[GalNAc(a1-3)]Gal(b1-3)GlcNAc(b1-2)Man(a1-6)]Man(b1-4)GlcNAc(b1-4)[Fuc(a1-6)]GlcNAc
# Summary of the method: as §1
# [9] = molecular target: Fuc(a1-2)[GalNAc(a1-3)]Gal(b1-4)GlcNAc(b1-2)Man(a1-3)[Fuc(a1-2)[GalNAc(a1-3)]Gal(b1-4)GlcNAc(b1-2)Man(a1-6)]Man(b1-4)GlcNAc(b1-4)GlcNAc
# Summary of the method: as §1
# [10] = molecular target: Fuc(a1-3)[Gal(b1-4)]Glc6S
# Summary of the method: as §1
# [11] = molecular target: Fuc(a1-3)[Gal3S(b1-4)]GlcNAc6S
# Summary of the method: as §1
# [12] = molecular target: Gal(a1-3)Gal(b1-3)GlcNAc(b1-3)GalNAc
# Summary of the method: as §1
# [13] = molecular target: Gal(a1-3)Gal(b1-3)[Fuc(a1-4)]GlcNAc(b1-2)Man(a1-3)[Gal(a1-3)Gal(b1-3)[Fuc(a1-4)]GlcNAc(b1-2)Man(a1-6)]Man(b1-4)GlcNAc(b1-4)GlcNAc
# Summary of the method: as §1
# [14] = molecular target: Gal(a1-3)Gal(b1-4)Glc
# Summary of the method: as §1
# [15] = molecular target: Gal(a1-3)Gal(b1-4)GlcNAc(b1-3)GalNAc
# Summary of the method: as §1
# [16] = molecular target: Gal(a1-3)Gal(b1-4)[Fuc(a1-3)]GlcNAc
# Summary of the method: as §1
# [17] = molecular target: Gal(a1-4)Gal(b1-4)Glc
# Summary of the method: as §1
# [18] = molecular target: Gal(a1-4)Gal(b1-4)GlcNAc(b1-2)Man(a1-3)[Gal(a1-4)Gal(b1-4)GlcNAc(b1-2)Man(a1-6)]Man(b1-4)GlcNAc(b1-4)GlcNAc
# Summary of the method: as §1
# [19] = molecular target: Gal(a1-4)Gal(b1-4)GlcNAc(b1-3)Gal(b1-4)Glc
# Summary of the method: as §1
# [20] = molecular target: Gal(b1-3)Gal(b1-4)GlcNAc
# Summary of the method: as §1
# [21] = molecular target: Gal(b1-3)GalNAc
# Summary of the method: as §1
# [22] = molecular target: Gal(b1-3)GlcNAc(b1-3)Gal(b1-4)GlcNAc(b1-2)Man(a1-3)[Gal(b1-3)GlcNAc(b1-3)Gal(b1-4)GlcNAc(b1-2)Man(a1-6)]Man(b1-4)GlcNAc(b1-4)GlcNAc
# Summary of the method: as §1
# [23] = molecular target: Gal(b1-3)GlcNAc6S
# Summary of the method: as §1
# [24] = molecular target: Gal(b1-3)[Fuc(a1-4)]GlcNAc(b1-2)Man
# Summary of the method: as §1
# [25] = molecular target: Gal(b1-4)Glc6S
# Summary of the method: as §1
# [26] = molecular target: Gal(b1-4)GlcNAc
# Summary of the method: as §1
# [27] = molecular target: Gal(b1-4)GlcNAc(b1-2)[Gal(b1-4)GlcNAc(b1-6)]Man(a1-6)[Gal(b1-4)GlcNAc(b1-2)Man(a1-3)]Man(b1-4)GlcNAc(b1-4)GlcNAc
# Summary of the method: as §1
# [28] = molecular target: Gal(b1-4)GlcNAc(b1-3)Gal(b1-4)GlcNAc(b1-2)Man(a1-3)[Gal(b1-4)GlcNAc(b1-3)Gal(b1-4)GlcNAc(b1-2)Man(a1-6)]Man(b1-4)GlcNAc(b1-4)[Fuc(a1-6)]GlcNAc
# Summary of the method: as §1
# [29] = molecular target: Gal(b1-4)GlcNAc(b1-3)Gal(b1-4)GlcNAc(b1-3)Gal(b1-4)GlcNAc(b1-3)Gal(b1-4)GlcNAc(b1-3)Gal(b1-4)GlcNAc(b1-3)Gal(b1-4)GlcNAc(b1-2)Man(a1-3)[Gal(b1-4)GlcNAc(b1-3)Gal(b1-4)GlcNAc(b1-3)Gal(b1-4)GlcNAc(b1-3)Gal(b1-4)GlcNAc(b1-3)Gal(b1-4)GlcNAc(b1-3)Gal(b1-4)GlcNAc(b1-2)Man(a1-6)]Man(b1-4)GlcNAc(b1-4)GlcNAc
# Summary of the method: as §1
# [30] = molecular target: Gal(b1-4)GlcNAc(b1-3)[Gal(b1-4)GlcNAc(b1-6)]Gal(b1-4)GlcNAc
# Summary of the method: as §1
# [31] = molecular target: Gal3S(b1-3)[Fuc(a1-4)]GlcNAc
# Summary of the method: as §1
binder,measurement,setting,value
B1,glycan array binding signal (z-score),[1],3.49
same,glycan array binding signal (z-score),[2],1.4
same,glycan array binding signal (z-score),[3],-0.168
same,glycan array binding signal (z-score),[4],-0.411
same,glycan array binding signal (z-score),[5],-0.737
same,glycan array binding signal (z-score),[6],-0.601
same,glycan array binding signal (z-score),[7],-0.374
same,glycan array binding signal (z-score),[8],0.364
same,glycan array binding signal (z-score),[9],0.419
same,glycan array binding signal (z-score),[10],-0.342
same,glycan array binding signal (z-score),[11],-0.116
same,glycan array binding signal (z-score),[12],0.019
same,glycan array binding signal (z-score),[13],1.26
same,glycan array binding signal (z-score),[14],0.058
same,glycan array binding signal (z-score),[15],-0.713
same,glycan array binding signal (z-score),[16],-0.559
same,glycan array binding signal (z-score),[17],-0.565
same,glycan array binding signal (z-score),[18],0.919
same,glycan array binding signal (z-score),[19],-0.763
same,glycan array binding signal (z-score),[20],-0.462
same,glycan array binding signal (z-score),[21],-0.37
same,glycan array binding signal (z-score),[22],0.271
same,glycan array binding signal (z-score),[23],-0.773
same,glycan array binding signal (z-score),[24],1.34
same,glycan array binding signal (z-score),[25],0.6
same,glycan array binding signal (z-score),[26],-0.249
same,glycan array binding signal (z-score),[27],-0.55
same,glycan array binding signal (z-score),[28],1.11
same,glycan array binding signal (z-score),[29],0.667
same,glycan array binding signal (z-score),[30],-1.01
same,glycan array binding signal (z-score),[31],3.35
